Test results: PubChem BioAssay (NCATS)
Inconclusive results are not listed. Activity calls are given as the source filed them. Calls come from the whole dose curve; as a rule, active = well fitted curve in the direction sought with a large enough effect; inconclusive = small, poorly fitted or top-dose-only effect, or another doubt; inactive = no such curve, though single readings can be large; an effect the other way counts as inactive or inconclusive.

assay: Cellular Toxicity (caspase-3) Jurkat (AID 655); conditions: Jurkat caspase-3 activation, luminescence, DMSO = 0%, tamoxifen = 100%; at 92.2 µM (top of the series);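 note: cells exposed to compound for 16 h at 37 °C before reading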
Procedure, shortened: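 Caspase 3/7 activation is scored as increased luminescence in Jurkat cells cultured with compound for 16 hours in complete medium. AC50 values come from Hill fits of qHTS concentration-response data normalized to DMSO and 100 uM tamoxifen controls.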

Row | Structure (SMILES) | caspase-3 activation
1 | O=C(O)CC(O)(CC(=O)O)C(=O)O | 101% (active)
2 | C=Cc1ccccc1 | -0.459% (inactive)
3 | CN(C)Cc1ccccc1 | 0.691% (inactive)
4 | COC(C)=O | -0.555% (inactive)
5 | CCCCCCCCCC(=O)O | -4.13% (inactive)

assay: Cellular Toxicity (caspase-3) HUV-EC-C (AID 656); conditions: HUV-EC-C cells, caspase-3 activation (apoptosis), vehicle = 0, 100 µM tamoxifen = 100%; series mostly up to 92.2 µM;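 note: cells exposed to compound for 16 h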
Procedure, shortened: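 Read-out: luminescence proportional to caspase 3/7 activity, measured 20 min after adding Caspase-Glo 3/7 reagent. Cells (HUV-EC-C) had received compound for 16 hr at 37°C. Increases relative to DMSO and 100 uM tamoxifen gave concentration-response AC50 values.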

Row | Structure (SMILES) | outcome
6 | O=C(O)CC(O)(CC(=O)O)C(=O)O | inactive
7 | C=Cc1ccccc1 | inactive
8 | CN(C)Cc1ccccc1 | inactive
9 | COC(C)=O | inactive
10 | CCCCCCCCCC(=O)O | inactive

assay: Cellular Toxicity (caspase-3) SHSY5Y (AID 657); conditions: SH-SY5Y caspase-3 activation, DMSO zero, 10 µM staurosporine = 100%; series mostly up to 91.7 µM;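 note: cells exposed to compound for 16 hours at 37 °C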
Procedure, shortened: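 Cells plated and incubated 5 h at 37 °C, dosed over a concentration range, incubated 16 h, then given Caspase-Glo 3/7 reagent for 1 h at room temperature before luminescence reading. Staurosporine (10 uM) defined full stimulation.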

Row | Structure (SMILES) | outcome
11 | O=C(O)CC(O)(CC(=O)O)C(=O)O | inactive
12 | C=Cc1ccccc1 | inactive
13 | CN(C)Cc1ccccc1 | inactive
14 | COC(C)=O | inactive
15 | CCCCCCCCCC(=O)O | inactive

assay: Cellular Toxicity (caspase-3) BJ (AID 658); conditions: BJ fibroblasts, luminescence, normalized: DMSO 0%, staurosporine 100%; series mostly up to 91.7 µM;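 note: 0% = DMSO basal and 100% = 10 µM staurosporine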
Procedure, shortened: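 Caspase-Glo 3/7 luminescence, read 1 hr after reagent at room temperature, in normal BJ fibroblasts exposed 16 hours at 37 °C. AC50 values from Hill-equation concentration-response, scaled between DMSO basal and 10 uM staurosporine as 100%.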

Row | Structure (SMILES) | outcome
16 | O=C(O)CC(O)(CC(=O)O)C(=O)O | inactive
17 | C=Cc1ccccc1 | inactive
18 | CN(C)Cc1ccccc1 | inactive
19 | COC(C)=O | inactive
20 | CCCCCCCCCC(=O)O | inactive
